According to PubChem BioAssay (NCATS):
Records with an inconclusive call do not appear. Entries that show only a call come without a potency. Active and inactive are the calls of the source. The call rests on the fitted dose curve; in most records, active means well fitted activation curve with a large enough effect; inconclusive means small, poorly fitted or top-dose-only effect; inactive means flat fitted curve, though single readings scatter.

The molecules below were run against D(1A) dopamine receptor (Homo sapiens) (UniProt P21728) (assay: HTS Assay for Allosteric Agonists of the Human D1 Dopamine Receptor: Primary Screen for Agonists (AID 488981)). Conditions: Inducible HEK293 T-REx D1 cells, calcium-flux fluorescence, 180 s kinetic; series mostly up to 41.8 µM.
Sequence of D(1A) dopamine receptor (Homo sapiens) (P21728 whole entry, looked up): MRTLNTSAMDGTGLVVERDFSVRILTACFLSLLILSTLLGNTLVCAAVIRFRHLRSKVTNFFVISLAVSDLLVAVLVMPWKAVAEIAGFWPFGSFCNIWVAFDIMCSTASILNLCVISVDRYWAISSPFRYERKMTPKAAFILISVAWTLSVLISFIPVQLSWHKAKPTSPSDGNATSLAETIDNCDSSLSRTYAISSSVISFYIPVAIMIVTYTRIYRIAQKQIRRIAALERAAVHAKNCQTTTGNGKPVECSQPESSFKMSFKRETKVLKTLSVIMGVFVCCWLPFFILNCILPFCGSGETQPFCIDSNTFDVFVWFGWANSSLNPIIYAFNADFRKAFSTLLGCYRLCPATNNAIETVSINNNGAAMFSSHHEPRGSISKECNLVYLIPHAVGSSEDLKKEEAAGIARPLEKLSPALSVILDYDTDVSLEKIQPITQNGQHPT
Text: Dopamine receptors (DARs) are involved in the etiology and/or therapy of a number of neuropsychiatric and endocrine disorders. For instance, all receptor-based antiparkinsonian drugs work via stimulating the […] DAR subtype whereas all FDA-approved antipsychotic agents are antagonists of this receptor. […] There are three different types of allosteric modulators that we are seeking, two of which will stimulate or augment receptor signaling, allosteric agonists and potentiators, while the third, allosteric antagonists, will attenuate receptor signaling. The present primary screening assay measures compound agonism by tracking calcium flux in a […], inducible Hek293 Trex D1 cell line.
Freshly passaged cells are plated in 1536 well black, clear bottom plates at a density of 4000 cells/well in 3 ul of complete media containing 1x tetracycline inducer. After an overnight incubation at 30 C in 5% CO2, cells are loaded with 2 ul of the no wash Calcium Assay Kit (ABD Bioquest) and incubated at room temperature for 30 to 90 minutes. A 10 cycle (1 second/cycle) baseline measurement is taken and then the FDSS online 1536 pintool delivers 23 nl of compound library (as well as dopamine controls) to the plate. The plate is measured for kinetically at 1 cycle/sec for 180 seconds and is considered to be the agonist portion of the assay (eg, compounds which activate a positive calcium response during this portion are flagged as potential agonists). Following the 180 second read, 1 ul of an EC20 of dopamine is delivered by an onboard pipette head. Measurements are taken kinetically for an additional 180 seconds.
Potency means the concentration at half of the fitted maximal effect.

| Structure (SMILES) | Potency |
| --- | --- |
| COC(=O)c1c(C)[nH]c(C)c1C(=O)c1ccccc1Cc1ccccc1 | inactive |
| N#C/C(=C\c1c[nH]c2ccccc12)C(=O)c1ccc(O)c(O)c1 | inactive |
| N=C(N)SCCc1ccc(CCSC(=N)N)cc1 | inactive |
| N#C/C(=C\c1ccc(O)c(O)c1)C(=O)c1ccc(O)c(O)c1 | inactive |
| C=CC(C)=C[C@@]1(C)SC(=O)C(C)=C1O | inactive |
| CCCCCCCC/C=C\CCCCCCCC(=O)NCCO | inactive |
| COc1ccccc1N1CCN(CCCCNS(=O)(=O)c2cccc3c(N(C)C)cccc23)CC1 | inactive |
| NCC1OC(O[C@H]2[C@H](O)[C@@H](OC3C(O)C(N)CC(N)C3OC3OC(CO)C(O)C(O)C3N)O[C@@H]2CO)C(N)C(O)C1O (stereo not given in full) | inactive |
| Brc1c(Br)c(Br)c2n[nH]nc2c1Br | inactive |
| O=P(O)(O)C(Cl)(Cl)P(=O)(O)O | inactive |
| CNC(=O)[C@H]1O[C@@H](n2cnc3c(NCc4cccc(I)c4)ncnc32)[C@H](O)[C@@H]1O | inactive |
| C[N+]1(C)C2CC(OC(=O)[C@H](CO)c3ccccc3)CC1C1OC12 (stereo not given in full) | inactive |
| CSc1ccccc1N1CCN(CCCCCC(=O)NC2CCCc3ccccc32)CC1 (stereo not given) | inactive |
| CCNC(=O)[C@H]1O[C@@H](n2cnc3c(N)nc(NCCc4ccc(CCC(=O)O)cc4)nc32)[C@H](O)[C@@H]1O | inactive |
| O=C1NC(O)=NC1(c1ccccc1)c1ccccc1 | inactive |
| Oc1cc2c(cc1O)CN(C(=S)NCCc1ccc(Cl)cc1)CCC2 | inactive |
| Cc1ccc(S(=O)(=O)/C=C/C#N)cc1 | inactive |
| COc1cc(OC)c(/C=C2/C(=O)Nc3ccccc32)c(OC)c1 | inactive |
| Cc1cc2c(cc1Cl)N(C(=O)Nc1ccc(Oc3cccnc3C)nc1)CC2 | inactive |
| Cn1ncc(S(=O)(=O)Cc2ccccc2)c(Br)c1=O | inactive |

| Structure (SMILES) | Potency |
| --- | --- |
| NCCCCCCCCCCN | inactive |
| c1ccc(-c2ccccn2)nc1 | inactive |
| CC(C)CC(NP(=O)(O)O[C@@H]1O[C@@H](C)[C@H](O)[C@@H](O)[C@H]1O)C(=O)NC(Cc1c[nH]c2ccccc12)C(=O)O (stereo not given in full) | inactive |
| Cc1cc(NC2CCCCC2)nc(-n2nc(C)cc2C)n1 | inactive |
| CN1C2CC(OC(=O)[C@H](CO)c3ccccc3)CC1C1OC12 (stereo not given in full) | inactive |
| Ic1ccc(N2CCN(Cc3c[nH]c4ncccc34)CC2)cc1 | inactive |
| O=C(O)[C@@H]1C[C@@H](C(=O)O)N1 | inactive |
| CC(=O)N[C@H](C(=O)O)C(C)(C)SN=O | inactive |
| CC(C)Cc1ccc([C@H](C)C(=O)O)cc1 | inactive |
| COc1ccccc1N1CCN(CCN(C(=O)c2ccc(I)cc2)c2ccccn2)CC1 | inactive |
| CCCCC/C=C\CC(O)/C=C/c1cccc(CC(O)CCCCO)n1 (stereo not given) | inactive |
| CCCCCCCCCCCCCCCCCC(=O)OC(CC(=O)O)C[N+](C)(C)C (stereo not given) | 11.2 µM (active) |
| CN(C)C(N)=NCCC[C@H](N)C(=O)O | inactive |
| NS(=O)(=O)C#Cc1ccccc1 | inactive |
| OC[C@H]1O[C@@H](n2cnc3c(NC4CCCC4)ncnc32)[C@H](O)[C@@H]1O | inactive |
| CCCCCCCCc1ccc(-c2ccc(C(=O)O)cc2)cc1 | inactive |
| CN=c1nc(-c2ccccc2)n(-c2ccccc2)s1 | inactive |
| CCCCCCCCCCCCCCCCCC(=O)NCC(COP(=O)([O-])OCC[N+](C)(C)C)OCC (stereo not given) | 10 µM (active) |
| Clc1ccc(N2CCN(Cc3c[nH]c4ncccc34)CC2)cc1 | inactive |
| CCCCCCCCCCCCCCCCCCNC(=O)OCC(COP(=O)([O-])OCC[n+]1ccsc1)OC (stereo not given) | inactive |
